Only some compounds are listed: those with a hit (about 6.5% of all), similar ones and a draw of the others.
FMDV inh: antivirals against foot and mouth disease virus; AID 1159524; Potency, µM (doses to about 57.9 µM), for inactives: at the top dose activity change, negative = inhibition, actives largely listed as inhibitors; FMDV antiviral cell-based qHTS; 410,000 compounds, 1.2% hits; calls by dose curve; tested in HEK293T cells; also: read-out not given here; potency is read from the fitted curve at half-maximal effect; nearly all actives have a fitted effect of over 45% in size
LASV entry inh: inhibitors of Lassa virus binding or cell entry | Lassa virus pseudotype entry inhibition, cell reporter | Potency, µM (titrated, usually from 37.9 µM), without a hit: at the top dose activity change, negative = inhibition, usual class: inhibitors | 300,000 compounds, 1.2% hits; calls by dose curve; tested in HEK293 cells; also: potency is read from the fitted curve at half-maximal effect; nearly all actives have a fitted effect of over 50% in size
VACV mCherry inh: vaccinia inhibition (mCherry reporter); 310,000 compounds, 0.63% hits; Potency, µM (titrated, usually from 36.5 µM), inactives show top-dose activity change, negative = inhibition, actives largely listed as inhibitors; AID 720579; Vaccinia virus mCherry reporter infection, fluorescence; calls by dose curve; tested in A549 cells; also: potency is read from the fitted curve at half-maximal effect; nearly all actives have a fitted effect of over 35% in size
VACV Venus inh: vaccinia inhibition (Venus reporter); 330,000 compounds, 0.46% hits; Potency, µM (titrated, usually from 36.5 µM), inactives show top-dose activity change, negative = inhibition, usual class: inhibitors; Vaccinia virus Venus reporter expression, fluorescence; calls by dose curve; tested in A549 cells; also: potency is read from the fitted curve at half-maximal effect; nearly all actives have a fitted effect of over 30% in size
HCMV antiviral: inhibitors of human cytomegalovirus. activity change, negative = inhibition, % at 57.5 µM. HFF cells, HCMV-luciferase reporter, 72 h; hits give low values. AID 1259415. 410,000 compounds, 4.5% hits; in the data active = activity change below about -60%; inconclusive = no clear call, values can overlap the other calls; inactive = above about -39%
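Luciferase read-out from HCMV-luciferase-infected HFFs (MOI 1 PFU/cell) 72 h post infection at 37C; compounds added after 16 h cell attachment; activity normalized between buffer-only basal and Salinomycin (10uM) inhibitor controls.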
Marburg entry inh: inhibitors of Marburg virus binding or cell entry | Marburg virus pseudotyped entry inhibition, cell reporter | Potency, µM (highest dose often 37.8 µM), inactives show at the highest dose activity change, negative = inhibition, actives largely listed as inhibitors | 300,000 compounds, 1.8% hits; calls by dose curve; tested in HEK293 cells; also: potency is read from the fitted curve at half-maximal effect
Active calls of the source: *; i = inactive; ? = inconclusive; . = not tested or not shown; [ ] = dose if it differs, or a comment. % is scaled to controls: 0 for no effect and ±100 for the full control effect.

SMILES | FMDV inh | LASV entry inh | VACV mCherry inh | VACV Venus inh | HCMV antiviral | Marburg entry inh
CN(C)C=NC(=O)c1cc2c(n(-c3ccccc3)c1=O)CC(C)(C)CC2=O | -13% | ? | 1% | -3% | 5 | -2%[46.1 µM]
COc1cc2nc(/C=C/c3cc(OC)c(OC)c(OC)c3)sc2cc1SC | -19% | ? | ? | ? | -32 | 7.1µM*
Nc1nc2ccccc2n1CCOc1ccccc1Cl | ? | -10% | . | ? | -19 | 11µM*
COc1cc(OC)c(NS(=O)(=O)c2ccc3c(c2)NC(=O)CCS3)cc1Cl | -29% | -28%[46.1 µM] | -18% | -14% | -63* | .
O=C(Nc1ccc(Cl)c(Cl)c1)Nc1cc(S(=O)(=O)N2CCOCC2)ccc1N1CCCC1 | -16% | ? | ? | ? | -68* | ?
CCOC(=O)C(C(=O)OCC)C(Nc1ccc(Br)cc1)c1ccccc1 (centres undefined) | 13µM* | 17% | . | . | 5 | -13%
Cc1cc(C)cc(-n2ncc3c2CCCC3NC(=O)c2ccccc2)c1 (centres undefined) | ? | . | -6% | -19% | -26 | .
COc1ccccc1C(=O)c1cn(CC(=O)Nc2ccccc2F)c2nc(C)ccc2c1=O | -5% | 2%[46.1 µM] | 5% | 7% | -2 | .
OC[C@@H]1CN(CCc2ccccc2)C[C@H](n2cnc3c(NCc4ccc(F)cc4)ncnc32)O1 | 0% | . | -29% | -21% | -66* | .
O=C(COc1ccc2c(c1)CCC2)Nc1ccccn1 | -87% | 11µM* | -18% | -3% | 51 | ?
Cc1cccc(C(=O)CC(=O)c2cc(Cl)ccc2O)c1 | 8% | ? | . | . | . | -82%
CN(C)c1cccc(C(=O)OC(C(=O)Nc2ccc(Cl)cc2C(F)(F)F)c2ccccc2)c1 (centres undefined) | -24% | ? | -4% | -19% | -63* | ?
CCOc1cc(C=C(C(=O)OC)C(=O)OC)ccc1OCc1ccc([N+](=O)[O-])cc1 | ? | 3.5µM* | . | 10µM* | 158 | 2.8µM*
CCOC(=O)c1cc2c(=O)n3cccc(C)c3nc2n(Cc2ccco2)c1=NC(=O)c1cccnc1 | 9% | 9% | -15% | -18% | -9 | ?
COc1ccc(-c2noc(-c3ccc(N4CCN(c5ccccc5OC)CC4)c([N+](=O)[O-])c3)n2)cc1 | -6% | 15%[46.1 µM] | 1% | 11% | 2 | -19%[46.1 µM]
COc1cc(NC(=O)c2nccnc2N)cc(C(=O)Nc2cccc(C(F)(F)F)c2)c1 | -16% | . | -16% | ? | -7 | .
CCn1c(=O)c(C(=O)CN2c3ccccc3CC2C)c(N)n(Cc2ccccc2)c1=O (centres undefined) | -28% | ? | -1% | -19% | -30 | ?
CCOC(=O)c1c(NC(=O)C(C)Sc2cn(CCNC(=O)c3ccccc3OC)c3ccccc23)sc2c1CCC2 (centres undefined) | -20% | ? | -12% | -15% | -8 | ?
COc1ccc(-n2c(-c3ccccc3)cc3c2CCCC3=O)cc1 | 0% | ? | ? | -26% | 8 | ?
CCC(=O)N1[C@H](C(=O)NC2CCCC2)[C@@H](CO)[C@@H]2Cn3c(cccc3=O)[C@@H]21 | . | . | . | . | -6 | .
CC(=O)N1CCN(C(=O)c2sc3ncnc(NCC4CCCO4)c3c2C)CC1 (centres undefined) | -10% | . | i | 0% | . | .
CCOc1cc(/C=C(/C#N)C(=O)Nc2ccc(O)cc2)cc(Br)c1O | -13% | ? | ? | -28% | -61* | ?
CN1C(=O)c2ccccc2Sc2ccc(NC(=O)N3CCN(c4cccc(Cl)c4)CC3)cc21 | -13% | ? | -29% | -26% | ? | 11µM*
O=C1C2=C(Nc3ccccc3SC2c2ccc(C(F)(F)F)cc2)c2ccccc21 (centres undefined) | ? | ? | ? | ? | -99* | ?
O=C(c1ccco1)N1CCN(Cc2cccc3ccccc23)CC1 | -8% | 10µM* | -14% | 10% | -16 | 5µM*
SMILES | FMDV inh | LASV entry inh | VACV mCherry inh | VACV Venus inh | HCMV antiviral | Marburg entry inh
COc1ccc(F)cc1C(=O)C1CCCN(Cc2cn(C)c3ccccc23)C1 (centres undefined) | -21% | ? | -22% | -24% | -27 | 15µM*
CCOc1ccc(CCNC(=O)c2ccc3nc(N4CCOCC4)sc3c2)cc1OCC | 14µM* | -13% | -26% | -1% | ? | -5%[46.1 µM]
CN1C(=O)c2ccccc2Sc2ccc(NC(=O)Cc3c(F)cccc3Cl)cc21 | -29% | ? | -25% | -29% | -82* | .
CCC[C@H]1[C@@H](NS(=O)(=O)c2cc(Cl)cc(Cl)c2)CC[C@@]23CCCN2C(=O)CCC[C@@H]13 | . | . | . | . | 2 | .
Cc1ccc(SCc2cc(=O)[nH]c(/N=C(\N)Nc3ccccc3Sc3ccccc3)n2)cc1 | -18% | -9% | -12% | -6% | -94* | -13%
O=C(c1ccc(F)cc1)c1cn(Cc2ccccc2F)c2cc3c(cc2c1=O)OCCO3 | -20% | -7%[46.1 µM] | -13% | -9% | -37 | -10%[46.1 µM]
OC(COC(c1ccc(F)cc1)c1ccc(F)cc1)CN1CCc2ccccc2C1 (centres undefined) | -21% | -22% | ? | ? | -61* | ?
COc1ccc(-c2nn(-c3ccccc3)cc2/C=C2/SC(=S)N(CCC(=O)O)C2=O)c(C)c1 | 32µM* | 2%[46.1 µM] | i | -14% | -21 | ?
COCCNc1nc(CSc2ccccc2)nc2sc(C)c(C)c12 | 0% | ? | i | -23% | -70* | -4%
Cc1ccc(NC(=O)C(Cc2ccccc2)NS(=O)(=O)c2ccc3c(c2)c(=O)n(C)c(=O)n3C)cc1 (centres undefined) | -4% | -3%[46.1 µM] | -11% | -14% | 3 | -16%[46.1 µM]
N#Cc1ccc(N/N=C/c2cn(-c3ccccc3)nc2-c2ccccc2)c([N+](=O)[O-])c1 | -9% | 4% | -8% | 2% | 39 | ?
CCOC(=O)CSc1nc2ccccc2n2c(C)nnc12 | -11% | ? | 0% | -11% | 13 | -5%[46.1 µM]
CC(C)(C)n1ncc2c(=O)n(CC(=O)OCc3ccccc3)cnc21 | 14µM* | ? | . | -19% | ? | ?
Cc1ccc(C)n1C1C(=O)N(Cc2ccc(C(C)C)cc2)c2ccc(OC(F)(F)F)cc21 (centres undefined) | . | . | . | . | -27 | .
O=C1C(Nc2ccccc2)=C(N2CCCCC2)C(=O)c2ccccc21 | -3% | -17% | 15%[1.46 µM] | ? | -69* | ?
CC(C)(C)OC(=O)N[C@H]1C=C[C@@H](CC(=O)OCC(F)(F)F)C1 | . | . | . | . | 28 | .
CN(C)CCN(Cc1ccccc1)C(=O)c1[nH]c(C(F)(F)F)nc1-c1ccccc1 | 35µM* | . | 7% | 3% | -2 | .
COC(=O)C1(C(F)(F)F)N=C(C(F)(F)F)Nc2ccc(Cl)cc21 (centres undefined) | -16% | 5% | -13% | -9% | -102* | 10%
CCN(CC)C(=O)c1ncn2c1C(=O)NC[C@@H]2C | . | . | . | . | -22 | .
Oc1c(CNc2ccccc2)cc(COCc2ccccc2)c2cccnc12 | ? | . | . | . | -100* | .
CN(C1CCCCC1)S(=O)(=O)c1ccc2c(c1)c(=O)c(C(=O)NCCc1ccc(Cl)cc1)cn2C | 11% | 4%[46.1 µM] | -23% | -12% | 32 | -9%[46.1 µM]
CCOC(=O)c1c(Nc2ccc(OC)cc2)n[nH]c1C | . | . | . | . | 97 | .
O=C(Nc1ccccc1)C1Cc2c(-c3cccc(F)c3)ccnc2O1 (centres undefined) | -13% | . | 14% | -8% | -31 | .
C/C=C(\C)C(=O)Nc1cccc(C2=NOC3(C2)C[C@@H](C(N)=O)N(C(=O)/C(C)=C/C)C3)c1 (some centres undefined) | 2% | . | i | -2% | -68* | .
O=C1Nc2ccccc2/C1=C/C(=O)c1cccs1 | 22µM* | -15% | -5% | -17% | -95* | ?

Screens (PubChem BioAssay)
